# Bioassay records from PubChem BioAssay.
# TrxR1 inh = qHTS Assay for Inhibitors of Mammalian Selenoprotein Thioredoxin Reductase 1 (TrxR1): qHTS; Potency, µM (doses to about 114 µM), most hits filed as inhibitors; Thioredoxin reductase 1, cytoplasmic (Rattus norvegicus), O89049; AID 588453, 2011; recombinant rTrxR1, NADPH fluorescence consumption, selenite substrate; 1% of 390,000 active; note: nearly all actives have a fitted effect of over 65% in size
# Target sequence (O89049 whole entry, looked up): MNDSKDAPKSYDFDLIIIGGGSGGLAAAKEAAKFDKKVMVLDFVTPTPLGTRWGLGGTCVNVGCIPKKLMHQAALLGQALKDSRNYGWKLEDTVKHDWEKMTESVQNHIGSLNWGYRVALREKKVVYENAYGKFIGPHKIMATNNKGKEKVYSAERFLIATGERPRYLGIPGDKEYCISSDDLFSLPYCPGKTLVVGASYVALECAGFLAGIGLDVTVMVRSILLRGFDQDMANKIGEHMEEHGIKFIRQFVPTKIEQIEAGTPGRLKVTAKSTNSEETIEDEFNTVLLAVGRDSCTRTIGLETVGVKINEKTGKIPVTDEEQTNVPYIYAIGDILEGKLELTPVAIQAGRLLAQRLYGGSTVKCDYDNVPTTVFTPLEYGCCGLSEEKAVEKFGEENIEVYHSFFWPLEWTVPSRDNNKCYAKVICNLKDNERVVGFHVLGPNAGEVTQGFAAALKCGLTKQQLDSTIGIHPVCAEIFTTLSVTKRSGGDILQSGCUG
#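 Rat TrxR1 (90 nM in the dispensed reagent) was pre-reduced with 400 uM NADPH for 5 min at room temperature, then incubated with compound for 15 min. After 400 uM selenite was added, NADPH fluorescence (Ex 340/Em 450 nm) was followed for 8 min.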
# miR-21 reporter = qHTS Assay for Modulators of miRNAs and/orActivators of miR-21; 340,000 tested, under 10 active; HeLa miR-21 FLuc reporter, luciferase, 48 h; Potency, µM (series often up to 38.3 µM), hits mostly activators;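 note: miR-21 action dims this reporter so a rising signal means less miR-21 action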
#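 Using DMEM plus 10% FBS, HeLa miR-21-FLuc cells are incubated with test compounds (final up to about 40uM) for 48 hours; firefly luciferase signal is then imaged following reagent-mediated lysis.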
# ClpP mod = qHTS Assay for Activators of ClpP; ATP-dependent Clp protease proteolytic subunit (Bacillus subtilis (strain 168)), P80244; purified B. subtilis ClpP, FRET peptide cleavage, 20 min; Potency, µM (titrated, usually from 57.5 µM); 1.9% of 340,000 active; active = well fitted falling curve with a large enough effect; inconclusive = small, poorly fitted or top-dose-only effect; inactive = no such curve, though single readings can be large or run the other way; note: the source files actives as falling curves though it sought activators and does not explain the sign; nearly all actives have a fitted effect of over 65% in size
#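 FRET quenching reversal measured ClpP activation: 10 microg/mL B. subtilis ClpP at pH 8 with the FRET-FV decapeptide, read at 430 nm after 320 nm excitation. The 20-min minus 0-min signal was scaled between DMSO/no-enzyme wells and ADEP (5.8 microM final).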
# TrxR1 substrate = qHTS Assay for Substrates of Mammalian Selenoprotein Thioredoxin Reductase 1 (TrxR1): qHTS; 0.01% of 390,000 active; Thioredoxin reductase 1, cytoplasmic (Rattus norvegicus), O89049; Potency, µM (top dose mostly 114 µM); purified TrxR1 substrate turnover, NADPH consumption readout; AID 588456, 2011; note: nearly all actives have a fitted effect of over 50% in size
#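 Rat TrxR1, dispensed at 90 nM, was prereduced with 400 uM NADPH (final) for 5 min at ~22 deg C, then incubated with compound 15 min before 400 uM selenite. A first-read NADPH fluorescence drop versus no-compound background flagged substrates.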
# Anesthetic bind = qHTS Assay for Identification of Novel General Anesthetics. Ferritin light chain (Equus caballus), P02791. apoferritin/1-aminoanthracene competitive binding, fluorescence. Potency, µM (top dose mostly 77.5 µM), hits mostly inhibitors. 0.074% of 350,000 active; note: nearly all actives have a fitted effect of over 20% in size
#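 10 uM apoferritin + 50% sat. 1-AMA, PBS; cpd 10 min RT; Ex380/Em535 endpoint; normalized to free probe vs complex; 4-param Hill fit; propofol titration as pos. ctrl.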
# A number is an active result; . = inactive; ? = inconclusive; / = no result shown; [ ] = dose if it differs, or a comment. Compounds with a hit are over-represented: about 2.5% of the library has one in this group of screens. Unless noted, calls come from the whole dose curve; as a rule, active = well fitted curve in the direction sought with a large enough effect; inconclusive = small, poorly fitted or top-dose-only effect, or another doubt; inactive = no such curve, though single readings can be large; an effect the other way counts as inactive or inconclusive.
SMILES,TrxR1 inh,miR-21 reporter,ClpP mod,TrxR1 substrate,Anesthetic bind
COc1ccc(-c2cc(C(=O)OC3CCOC3=O)c3ccccc3n2)cc1 (configuration not stated),.,.,25.1µM,.,.
N#Cc1nc(-c2ccc(OCc3ccc(Cl)cc3)cc2)oc1NCc1cccnc1,.,.,28.2µM,.,?
CCC(=O)N1CCc2cc(Br)cc(S(=O)(=O)N(CC)Cc3ccccc3)c21,.[2.29 µM],.,.,.,.
CC1(C(=O)Nc2cccc(-n3cnnn3)c2)Cc2ccccc2C(=O)O1 (configuration not stated),.[11.4 µM],/,35µM,.,/
COc1cc(OC)c(N(C)C(=O)c2cn(C3CCCC3)c(=O)c3c2c2ccccc2n3C)cc1Cl,.,?,.,.,.
CN1CCc2c(sc3c2C(=O)NC(c2ccco2)N3)C1 (configuration not stated),.,.,28µM,.,.
CC(CNC(=O)CCc1cn(Cc2ccccc2Cl)c2ccccc12)c1ccccc1 (configuration not stated),.,.,.,.,.
O=C1NC(c2ccco2)Nc2sc3c(c21)CCN(Cc1ccccc1)C3 (configuration not stated),.,.,.,.,.
Cc1cccc(OCc2ccc(-c3nc(C#N)c(N4CCC(C(N)=O)CC4)o3)o2)c1,.,.,.,.,.
COc1ccc(NC(=O)C2CCN(S(=O)(=O)c3cccc(-c4noc(C)n4)c3)CC2)cc1OC,.,.,.,.,.
C/C=C\C=C/C(=O)Nc1cccc(C2=NOC3(C2)C[C@@H](C(N)=O)N(C(=O)C2(C)CC2)C3)c1 (some centres not stated),28µM,.,.,.,.
O=C(CCC(=O)c1ccc(F)cc1)OCc1nnc(-c2ccc([N+](=O)[O-])cc2)o1,50.1µM,/,.,.,/
CCOC(=O)c1oc2c(O)c(O)ccc2c(=O)c1-c1nncn1-c1ccccc1,.,.,22.4µM,.,.
CC(C)c1ccc(CNCCSc2nnnn2C)cc1,.,.,.,.[11.4 µM],.
O=[N+]([O-])c1ccc(/C=N/NS(=O)(=O)c2ccc(Cl)cc2)o1,14µM,.,?,.,.
NC(=O)c1ccc(NC(=O)COC(=O)CC2CC3CCC2C3)cc1 (configuration not stated),.,/,/,.,/
COc1coc(C(O)C[N+](=O)[O-])cc1=O (configuration not stated),50.1µM,.,/,.,.
Cc1nc2c(-c3ccccc3)c(C)[nH]n2c(=O)c1Cc1ccccc1,.,.,/,.,.
CCOC(=O)Cc1c(C)nc2c(-c3ccccc3)c(-c3ccccc3)[nH]n2c1=O,.,.,22.4µM,.,.
CCCC/C=C1\CCc2c([nH]c3ccccc23)C1=O,.,.,/,.,.
O=C1COc2ccc(-c3cc(-c4ccc(F)cc4)c4c(n3)-c3ccccc3OC4)cc2N1,.[11.4 µM],.,.,.[11.4 µM],.
Cc1ccc(-n2cnc3cc(C(=O)NCc4ccc(F)cc4)ccc32)c(C)c1,.,.,.,.,.
CCN(c1ccc(C)cc1)S(=O)(=O)c1nnc(NC(=O)c2ccco2)s1,56.2µM,.,.,.,.
CCCCCCCCCCS(=O)(=O)N/N=C/c1ccc([N+](=O)[O-])cc1,.,.,.,.,20µM
CCN(C(=O)COC(=O)/C=C/c1ccc(OC)c(OC)c1)c1c(N)n(Cc2ccccc2)c(=O)[nH]c1=O,.,/,.,.,/
SMILES,TrxR1 inh,miR-21 reporter,ClpP mod,TrxR1 substrate,Anesthetic bind
CCOC(=O)C1CN(S(=O)(=O)c2ccc(C)cc2)c2ccccc2O1 (configuration not stated),3.2µM,.,/,.,.
O=C(/C=C/c1ccco1)NCc1ccco1,71µM,.,/,.,.
COCc1cc(C)[nH]c(=O)c1C#N,.,.,2.8µM,.,.
COc1ccc(COC(=O)CCS(=O)(=O)c2ccc(C)cc2)cc1,.,/,/,.,/
CCOC(=O)c1cnn(-c2nc(-c3ccc(F)cc3)cs2)c1C(F)(F)F,.,.,32µM,.,.
Cc1cccc(-c2cc3nc4c(c(N5CCOCC5)n3n2)CCCC4)c1,.,.,?,.,.
CN1C(=O)/C(=C2/C=Cc3ccccc3N2CCCS(=O)(=O)O)SC1=S,?,.,22.4µM,.,?
CC(=O)N1CCCc2cc(S(=O)(=O)NC(C(=O)NC3CCCCC3)C(C)C)ccc21 (configuration not stated),.,.,15.8µM,.,.
Cc1cccc(-c2cc3nc4c(c(NCc5ccco5)n3n2)CCCC4)c1,.,.,28µM,.,.
Cc1coc2cc3oc(=O)c(CC(=O)NCc4ccccc4)c(C)c3cc12,.,.,.,.,.
N#Cc1cc(N)ccc1Sc1ccccc1,.,.,?,.,.
COc1ccc(-c2cc(C(=O)Oc3ccc(C)cc3)c3ccccc3n2)cc1,.,.,.,.,.
COc1ccccc1/C=C/C(=O)OCC(=O)NCc1ccco1,?,.,.,.,.
Cc1nn(C)c(C(=O)Sc2cccc(Cl)c2)c1[N+](=O)[O-],2µM,.,/,.,.
COc1ccc(N2CCN(CCC(=O)c3ccc4ccccc4c3)CC2)cc1,1.8µM,.,.,.,.
